The values that follow come from PubChem BioAssay AID652104 (National Center for Advancing Translational Sciences (NCATS), 2013).

Structures are written as SMILES. About 7,200 (1.8%) of roughly 410,000 compounds were called active. Inconclusive results (about 7%) are left out. Calls follow the shape of the dose curve; as a rule, active = well fitted activation curve with a large enough effect; inconclusive = small, poorly fitted or top-dose-only effect, or another doubt; inactive = no such curve, though single readings can be large or run the other way. For the sample, actives were picked, then their nearest neighbours and some compounds at random.
Potency is read from the fitted curve at half-maximal effect.

This assay is described as follows: qHTS of TDP-43 Inhibitors. Also: nearly all actives have a fitted effect of over 50% in size. As to growth rescue (activation): % of control where 0% means no effect. As to conditions: TDP-43 expressing yeast growth rescue, BacTiter-Glo, 24 h; series mostly up to 46.1 µM; growth rescue (activation): at the top concentration. An excerpt:
The goal of this project is to identify new chemical probes capable of reversing the toxicity associated with TDP-43 which is associated with frontotemporal lobar degeneration and amyotrophic lateral sclerosis. These compounds will provide a complementary approach to deciphering the tangled mechanisms of toxicity and protection that we have uncovered through genome-wide genetic screens and are beginning to uncover in a large-scale proteomics analysis with mass spectroscopy.
To this end, a miniaturized assay was developed to be screened against the Molecular Libraries Small Molecule Repository (MLSMR) to discover TDP-43 inhibitors. Please note that in the set-up this yeast-based assay compounds that inhibit as TDP-43, have a read-out as activators.
NIH Chemical Genomics Center [NCGC]
NIH Molecular Libraries Probe Centers Network [MLPCN]
Assay Submitter (PI): Susan Lindquist, Whitehead Institute/MIT
Dispense 2.5 microL yeast galactose medium per 1536-well plate, pin compound, dispense 2.5 microL TDP-43 expressing yeast in galactose medium at OD600=0.02 (pregrown in raffinose medium to mid-log phase) per well, incubate for 24 hr at 30 deg C, and cell growth will be measured using 5 microL of Bactiter/Glo reagent to entire plate and read using Luminescence Protocol in ViewLux.
Consider `Cc1ccc(C)c(Cn2c(C)c(CNCc3ccc(F)cc3)c(C(=O)O)c2C)c1`, for which the “growth rescue (activation)” value is 0.0365% (inactive).

As for `CCOC(=O)c1cc(-c2ccccc2)n(-c2cccc(C(=O)Nc3cc(OC)cc(OC)c3)c2)c1C`, the “growth rescue (activation)” value is 13.5% (inactive).

Turning to `CC1=C(c2ccc(C)c(C)c2)S(=O)(=O)NC1=NCc1ccccc1Cl`, the “growth rescue (activation)” value was -4.02% (inactive).

With `O=C(Nc1c2c(nn1-c1ccc(F)cc1)CS(=O)C2)C12CC3CC(CC(C3)C1)C2` (stereo not drawn), the “growth rescue (activation)” value was 11.8% (inactive).

Turning to `CCOc1ccc(NC(=O)c2c(NC(=O)Cc3ccccc3)sc3c2CCCCC3)cc1`, the “growth rescue (activation)” value was 0.279% (inactive).

Turning to `COc1ccc2c(CNCCc3ccccc3C)c(C(=O)O)n(Cc3ccccc3C)c2c1`, the “growth rescue (activation)” value was 12.8% (inactive).

As to `C=CCn1c(-c2ccc3[nH]c(C)c(C)c3c2)n[nH]c1=S`, the “growth rescue (activation)” value is 4.8% (inactive).

On to `O=C(CN1C(=O)CCn2nc(-c3ccccc3)cc21)NCc1ccccc1`, for which the growth rescue (activation) is 18.2% [at 9.22 µM] (inactive).

Regarding `CCn1nccc1C(=O)Nc1ccc(Cl)c(Cl)c1`, the Potency is 17.8 µM (active).

For the molecule `Cc1ccc(S(=O)(=O)N(Cc2nc(-c3ccc(Cl)cc3)no2)C2CCCCC2)cc1`, the “growth rescue (activation)” value was 7.13% (inactive).

As to `COc1ccc(CNc2nc(-c3ccccc3)nn2C(=O)c2ccccc2OC)cc1`, the “growth rescue (activation)” value was -26.6% (inactive).

For `CCOc1ccccc1CNC(=O)c1ccc2c(c1)nc1n2CCC(C)C1` (stereo not drawn), the “growth rescue (activation)” value is -3.83% (inactive).

As for `CCCCCC(O)c1cccc(OCc2ccc3ccccc3n2)c1` (stereo not drawn), the Potency is 12.6 µM (active).

For `COc1ccc(C(=O)NC2(C(F)(F)F)NC(=O)N(CCCc3ccccc3)C2=O)c(OC)c1OC` (stereo not drawn), the Potency was 20 µM (active).

Take `COc1ccc2c(CC(=O)NNC(=O)c3ccccc3F)coc2c1`: the “growth rescue (activation)” value is -11.2% (inactive).

With `O=C(CNC(=O)OCc1ccccc1)Oc1cc2oc(=O)cc(-c3ccccc3)c2cc1Cl`, the Potency was 7.08 µM (active).

Consider `CN1CCN(c2ccc(CNS(=O)(=O)c3cccc(F)c3)cc2)CC1`, for which the “growth rescue (activation)” value is 7.06% (inactive).

With `Cc1ccc(C(=O)Nc2ccc(C(=O)O)cc2)cc1S(=O)(=O)Nc1ccccc1`, the “growth rescue (activation)” value is 22.9% (inactive).

With `CCOc1cccc(CNC(=O)c2ccc(N3CCCC3)c(NC(=O)Nc3ccccc3CC)c2)c1`, the “growth rescue (activation)” value was 14.4% (inactive).

As for `CCc1cc2c(SCC(=O)Nc3ncc(Cl)c(C)c3Cl)ncnc2s1`, the “growth rescue (activation)” value was 29.1% (inactive).

Regarding `CCOc1ccccc1Oc1cn[nH]c1-c1ccc(OC)cc1O`, the Potency is 22.4 µM (active).

Regarding `CN(Cc1ccccc1)S(=O)(=O)c1ccc(F)c(C(=O)Nc2cccc(Cl)c2Cl)c1`, the “growth rescue (activation)” value was -4.13% (inactive).

In the case of `COc1ccccc1NC(=O)c1oc2ccccc2c1NC(=O)COc1ccccc1OC`, the “growth rescue (activation)” value is 13.7% (inactive).

As for `CCOC(=O)CNc1nc(Cl)nc(Nc2ccccc2)n1`, the “growth rescue (activation)” value was -4.82% (inactive).

In the case of `COc1cccc(-c2nnc(SCC(=O)N3CCC(C)CC3)o2)c1`, the “growth rescue (activation)” value is 42.2% (inactive).

For `N#CCSc1nn(-c2ccc(F)cc2)c(=S)s1`, the Potency was 15.8 µM (active).

For `CCCC(=O)Nc1ccc2oc(-c3ccc(O)c(Br)c3)nc2c1`, the “growth rescue (activation)” value was 18% (inactive).

In the case of `O=c1onc(-c2cccs2)n1Cc1ccccc1`, the Potency was 12.6 µM (active).

On to `Cc1cccc(NC(=O)N2CCN(C)c3ncccc32)c1C`, for which the “growth rescue (activation)” value is 19.7% (inactive).

Take `Cc1ccc(C(=O)Nc2ccccc2F)cc1S(=O)(=O)N1CCOCC1`: the “growth rescue (activation)” value was 18% (inactive).

Turning to `CC(=O)c1cccc(Nc2ccc3cc(S(=O)(=O)N4CCC(C)CC4)ccc3n2)c1`, the “growth rescue (activation)” value was 26.4% (inactive).

Regarding `COc1ccc(OCCCn2c(C3CC(=O)N(c4ccc(F)cc4)C3)nc3ccccc32)cc1` (stereo not drawn), the “growth rescue (activation)” value was 28.2% (inactive).

`Cc1ccc(CN2CCCn3nc(C(=O)NCc4ccccc4Cl)cc3C2=O)cc1`: the “growth rescue (activation)” value was 19.2% (inactive).

As to `O=C(CSc1nc(Nc2ccc(F)c(F)c2)c2ccccc2n1)c1ccc(Cl)cc1`, the “growth rescue (activation)” value is 14.9% (inactive).

Consider `CCOCc1nnc(NC(=O)CCC2CCCCC2)s1`, for which the “growth rescue (activation)” value was 8.74% (inactive).

Regarding `O=C(NCc1ccccc1)c1cc(-c2cccc(Cl)c2)on1`, the “growth rescue (activation)” value is 10.6% (inactive).

On to `COc1ccc(-c2nnc(SCC(=O)Nc3ccc(C(C)C)cc3)nc2-c2ccc(OC)c(OC)c2)cc1OC`, for which the “growth rescue (activation)” value was 0% (inactive).

Turning to `CCC(=O)Nc1ccc(C)cc1-c1nc2ccccc2n(Cc2ccccc2)c1=O`, the “growth rescue (activation)” value was 10.8% (inactive).

For the molecule `Cc1[nH]c2ccccc2c1-c1ccc(Cl)nn1`, the growth rescue (activation) was -8.17% [at 9.22 µM] (inactive).

Regarding `O=C(NCCCc1ccccc1)c1ccc2c(c1)sc1nc(-c3ccc(F)cc3)cn12`, the “growth rescue (activation)” value is 1.87% (inactive).

For `CCN(CC)c1ccc(NC(=O)CN2C(=O)c3cccnc3Oc3ccc(Cl)cc32)c(C)c1`, the “growth rescue (activation)” value was 9.93% (inactive).

Consider `CCOc1ccccc1C(=O)NCC(c1ccc(N(C)C)cc1)N1CCCC1` (stereo not drawn), for which the “growth rescue (activation)” value was 10.1% (inactive).

For the molecule `Cc1cc(-c2cccs2)nc(-n2cccc2)n1`, the Potency was 12.6 µM (active).

As to `Cc1cc(Br)cn2c(Cc3ccccc3C(F)(F)F)c(C3CCCCC3)nc12`, the “growth rescue (activation)” value was -0.49% (inactive).

As for `Cc1[nH]nc(-c2ccc(OCc3cnn(-c4ccccc4)c3)cc2O)c1Oc1ccc(Cl)cc1`, the “growth rescue (activation)” value is -0.901% (inactive).

For the molecule `COc1cccc(NC(=O)C2CCN(c3cc(C)nc4c(-c5ccc(Cl)cc5)c(C)nn34)CC2)c1`, the “growth rescue (activation)” value was 1.98% (inactive).

Consider `COc1cccc(CNc2nccn(-c3ccc(OC)c(OC)c3)c2=O)c1`, for which the “growth rescue (activation)” value was 15.3% (inactive).

`COc1c(Cl)cc(Cl)cc1C(=O)Nc1cccc2cccnc12`: the “growth rescue (activation)” value was 6.99% (inactive).

Take `CCC(C(=O)Nc1cc(OC)ccc1OC)n1c(=O)c(C(F)(F)F)nc2ccccc21` (stereo not drawn): the “growth rescue (activation)” value is 3.29% (inactive).

For the molecule `CCCN(CCC)c1ccc(C(O)c2nnc(-c3ccccc3)o2)cc1` (stereo not drawn), the “growth rescue (activation)” value is -5.35% (inactive).

Consider `COc1ccccc1-c1n[nH]nc1C1=CC(=O)CC(C)(C)C1`, for which the “growth rescue (activation)” value was 0% (inactive).

In the case of `O=C(OCC(=O)N1CCOCC1)c1ccc2ccccc2c1`, the “growth rescue (activation)” value is 17.2% (inactive).

`Cc1cccc(N2CCN(C(=O)CCSCc3ccccc3F)CC2)c1C`: the Potency is 20 µM (active).

`N#Cc1ccc(C2=CC(=O)C[C@H](c3ccc(Cl)cc3)C2)cc1`: the Potency was 17.8 µM (active).

On to `CCCCNC(=O)CSc1nc2cc3c(cc2c(=O)n1CCCCCC(=O)NCc1ccc2c(c1)OCO2)OCO3`, for which the “growth rescue (activation)” value was 18.1% (inactive).

Regarding `CCOc1ccc(N(CC)S(=O)(=O)N2CCCC(C(=O)NCc3ccc(Cl)cc3)C2)cc1` (stereo not drawn), the “growth rescue (activation)” value is -15.1% (inactive).

`CCOc1ccc(NC(=O)Cn2c(C)ccc(C#N)c2=O)cc1`: the “growth rescue (activation)” value was -1.23% (inactive).

As to `COc1cccc(CC(=O)N2CCCC(CCC(=O)N3CCN(c4ccccn4)CC3)C2)c1` (stereo not drawn), the growth rescue (activation) is 10.6% [at 9.22 µM] (inactive).

On to `Cc1ccccc1C(=O)OC1OC(=O)C(Cl)=C1Nc1ccccc1` (stereo not drawn), for which the Potency was 22.4 µM (active).

`Cc1cn(C)c(CC(=O)NCc2ccccc2)c1C(=O)O`: the “growth rescue (activation)” value is 11.9% (inactive).

As for `COc1ccccc1OCCC(=O)OCC(=O)NC(=O)NC(C)(C)C`, the “growth rescue (activation)” value is -2.09% (inactive).

Take `CCc1cc(C(c2ccccc2OC)N2CCOCC2)c(NC(=O)c2ccccc2)s1` (stereo not drawn): the Potency is 20 µM (active).

With `O=C(Cn1c(=O)n(-c2ccc(F)cc2)c(=O)c2sccc21)Nc1cccc(C(F)(F)F)c1`, the “growth rescue (activation)” value is 7.37% (inactive).
